Results from PubChem BioAssay (EPA / NIEHS).
“And” between values parts separate entries of the source, which are not always exact repeats. Equal entries are not always repeated. The source made the active and inactive calls. Rule for the calls: active = hit-call score of the fitted dose curve at least 0.9, where 1 is the maximum; inactive = score below 0.9.

What follows are compounds tested on Interleukin-8 (IL8), CXCL8 (gene 3576) (assay: BSK_hDFCGF_IL8: BioMAP Diversity Plus: hDFCGF Assay for Interleukin-8 (IL8) Biomarker Activity (AID 2283058)). Details: primary human foreskin fibroblasts; actives raise or lower the signal.
Protocol: BSK_hDFCGF is a cell-based, multiplexed-readout assay that uses foreskin fibroblast, a human skin primary cell, with measurements taken at 24 hours after chemical dosing in a 96-well plate.BSK_hDFCGF_IL8 is an assay component measured in the BSK_hDFCGF assay. It measures IL-8 antibody related to regulation of gene expression using ELISA technology.Data from the assay component BSK_hDFCGF_IL8 was analyzed into 1 assay endpoint. This assay endpoint, BSK_hDFCGF_IL8, was analyzed with bidirectional fitting relative to DMSO as the negative control and baseline of activity. Using a type of binding reporter, gain or loss-of-signal activity can be used to understand changes in the signaling as they relate to the gene CXCL8. Furthermore, this assay endpoint can be referred to as a primary readout, because this assay has produced multiple assay endpoints where this one serves a signaling function. To generalize the intended target to other relatable targets, this assay endpoint is annotated to the cytokine intended target family, where the subfamily is interleukins.
The levels of cell surface (or secreted, indicated by the prefix "s") biomarker endpoints were measured by ELISA. Overt cytotoxicity to cells in confluent adherent cultures (all systems other than the BT system) was assessed by measuring total protein levels using sulforhodamine B (SRB) staining in parallel cultures at the time of biomarker measurements, indicated as SRB endpoints. For proliferation assays for adherent cell types, individual cell types are cultured at sub-confluence and relative cell numbers quantified by SRB staining at time points optimized for each system (48 h: 3C and CASM3C systems; 72 h: BT and HDF3CGF systems; 96 h: SAg system). SRB was performed by staining cells with 0.1% SRB after fixation with 10% TCA and reading wells at 560 nm.Viability and proliferation of PBMC (T cells) was quantified by Alamar Blue reduction for the SAg and BT systems. For PBMC viability (referred to as PBMC Cytotoxicity within the assay endpoint names), cells were plated (75,000/well in a 96-well plate) and then chemical samples added for 1 h before addition of activators, SEB and TSST-1 (20 ng/mL final concentration each). Cells were incubated for 90 h. Then, Alamar Blue (20 uL/well) (Invitrogen, Cat DAL1100) was added for 6 h, and the plates were read with a fluorescence microplate reader at 546/580 nm (excitation/emission). For PBMC proliferation, cells were plated and activated as above but incubated for only 16 h prior to addition of Alamar Blue. Plates were read after 6 h.
In the case of CN(C)c1ccc(C(=C2C=CC(=[N+](C)C)C=C2)c2ccccc2)cc1, the AC50 is reported as 2.67 µM (active). With CCCCCCCCCCCCCCCCCC[N+](C)(C)Cc1ccccc1 the AC50 was 2.52 µM (active). O=C(O)CCC(F)(F)C(F)(F)C(F)(F)C(F)(F)C(F)(F)C(F)(F)F was tested, and the outcome was “inactive”. For COCN(COC)c1nc(N(COC)COC)nc(N(COC)COC)n1, the outcome was “inactive”. With OCC(CO)(CBr)CBr the outcome was “inactive”. For O=C(c1ccccc1)c1ccccc1, the outcome was “inactive”. In the case of N=C(N)c1ccc(OCCCCCOc2ccc(C(=N)N)cc2)cc1, the AC50 is reported as 20.9 µM (active). With Cc1ccc(C(=O)c2ccccc2)cc1 the outcome was “inactive”. With CCCCCCCCCCCCCCC the outcome was “inactive”. For O=C(O)CCC(F)(F)C(F)(F)C(F)(F)C(F)(F)C(F)(F)F, the outcome was “inactive”. For CCCCC(CC)C(=O)OCCOCCOCCOCCOC(=O)C(CC)CCCC (stereo not given), the outcome was “inactive”. CN(CCO)S(=O)(=O)C(F)(F)C(F)(F)C(F)(F)C(F)(F)C(F)(F)C(F)(F)C(F)(F)C(F)(F)F was tested, and the outcome was “inactive”. With C=CC(C)(CCC=C(C)C)OC(C)=O (stereo not given) the outcome was “inactive”. With Cc1[nH]nc2c1N=C(c1ccccc1Cl)c1cc([N+](=O)[O-])ccc1N2 the outcome was “inactive”. CC1=NN(c2ccccc2)C(=O)C1 was tested, and the outcome was “inactive”. CC(C)(C)c1ccc(O)c(O)c1 was tested, and the outcome was “inactive”. In the case of Clc1ccc(Nc2nnc(Cc3ccncc3)c3ccccc23)cc1, the outcome is reported as “inactive”. For CC(=O)Nc1ccc(O)cc1, the outcome was “inactive”. With O=C(NCc1ncc(C(F)(F)F)cc1Cl)c1c(Cl)cccc1Cl the outcome was “inactive”. CN(Cc1cnc2nc(N)nc(N)c2n1)c1ccc(C(=O)N[C@@H](CCC(=O)O)C(=O)O)cc1 was tested, and the outcome was “inactive”. For COc1cccc(O)c1, the outcome was “inactive”. In the case of CCCCCc1ccc(O)cc1, the outcome is reported as “inactive”. O=P(O)(O)CCC(F)(F)C(F)(F)C(F)(F)C(F)(F)C(F)(F)C(F)(F)F was tested, and the outcome was “inactive”. In the case of O=C(O)C(F)(F)OC(F)(F)C(F)(F)OC(F)(F)C(F)(F)OC(F)(F)C(F)(F)C(F)(F)C(F)(F)F, the AC50 is reported as 21.9 µM (active) and 21.2 µM (active). With OCCN1CN(CCO)CN(CCO)C1 the outcome was “inactive”. For O=C1c2ccc(O)c(O)c2C(=O)c2c(O)ccc(O)c21, the outcome was “inactive”. With COc1cc(OC)nc(NC(=O)NS(=O)(=O)Nc2ccccc2C(=O)N(C)C)n1 the outcome was “inactive”. In the case of CCCCC=O, the outcome is reported as “inactive”. For CN(C)CCOC(c1ccccc1)c1ccccc1, the outcome was “inactive”. For CCOC(=O)CN[C@@H](C(=O)N1CC[C@H]1C(=O)NCc1ccc(/C(N)=N/O)cc1)C1CCCCC1, the outcome was “inactive”. O=C(NO)c1ccccc1 was tested, and the outcome was “inactive”. With O=C(CCCN1CCC(O)(c2ccc(Cl)cc2)CC1)c1ccc(F)cc1 the outcome was “inactive”. In the case of Cc1cccc2c1ccc1ccccc12, the outcome is reported as “inactive”. For O=C1OC2(c3ccccc31)c1cc(I)c(O)c(I)c1Oc1c2cc(I)c(O)c1I, the outcome was “inactive”. In the case of CCCCC(CC)C(=O)O (stereo not given), the outcome is reported as “inactive”. O=P(O)(O)CCC(F)(F)C(F)(F)C(F)(F)C(F)(F)C(F)(F)C(F)(F)C(F)(F)C(F)(F)F was tested, and the outcome was “inactive”. With O=S(=O)(O)C(F)(F)C(F)(F)C(F)(F)C(F)(F)C(F)(F)C(F)(F)C(F)(F)C(F)(F)C(F)(F)C(F)(F)F the outcome was “inactive”. C=CC(=C)CC/C=C(\C)CCC=C(C)C was tested, and the outcome was “inactive”. For CCCCCCCCCCCC, the AC50 was 12.9 µM (active) and 14.6 µM (active). CCCCCCCCCCCCOS(=O)(=O)O was tested, and the outcome was “inactive”.
